Tests used:
Test in all cases: relative growth (AUC of 72 h growth curve relative to DMSO control, dAUC) (ratio); higher = more growth (less inhibition), active = hit call of the paper
Conditions in all cases: 20 µM;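 active = growth AUC significantly below the DMSO wells by Dunnett test; inactive = the rest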
[1] = tested on: Aeromonas 1 (Aeromonas sp. AE235)
Summary of the method: (§1)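 Isolates from Icelandic stream sediments and Silwood Park soil, along with whole sediment communities, were grown in Luria–Bertani medium to carrying capacity and diluted 1:100 into 96-well plates with each chemical at 20 µM (1% DMSO). A600 was measured hourly for 72 h, and values were averaged over three biological replicates. Relative growth (dAUC) is the spline-integrated growth-curve area over the mean of the DMSO controls.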

[2] = tested on: Aeromonas 2 (Aeromonas sobria)
Summary of the method: as §1

[3] = tested on: Aeromonas 3 (Aeromonas popoffii)
Summary of the method: as §1

[4] = tested on: Argrobacterium 1 (Agrobacterium sp.)
Summary of the method: as §1

[5] = tested on: Arthrobacter 1 (Arthrobacter humicola)
Summary of the method: as §1

[6] = tested on: Arthrobacter 2 (Arthrobacter humicola)
Summary of the method: as §1

[7] = tested on: Arthrobacter 3 (Arthrobacter sp.)
Summary of the method: as §1

[8] = tested on: Community 10
Summary of the method: as §1

[9] = tested on: Community 4
Summary of the method: as §1

[10] = tested on: Community 6
Summary of the method: as §1

Measured: relative growth

O=C(NCCc1ncc(C(F)(F)F)cc1Cl)c1ccccc1C(F)(F)F
inactive: [1] 0.997 | [2] 0.977 | [3] 0.973 | [4] 1.13 | [5] 0.873 | [6] 0.931 | [7] 1.01 | [8] 0.806 | [9] 0.994 | [10] 0.939

CC(C)OC(=O)C(C(=O)OC(C)C)=C1SCCS1
inactive: [1] 0.961 | [2] 0.967 | [3] 0.993 | [4] 1.02 | [5] 1.02 | [6] 0.922 | [7] 0.975 | [8] 0.804 | [9] 0.901 | [10] 0.886

CS(=O)(=O)NC(=O)c1cc(Oc2ccc(C(F)(F)F)cc2Cl)ccc1[N+](=O)[O-]
inactive: [1] 1.02 | [2] 1.02 | [3] 1.03 | [4] 1.02 | [5] 0.905 | [6] 1.07 | [7] 1.05 | [8] 1.09 | [9] 1.02 | [10] 1.03

N#Cc1c(Cl)c(Cl)c(Cl)c(C#N)c1Cl
inactive: [1] 1.04 | [2] 0.898 | [3] 1.01 | [4] 0.958 | [8] 0.896 | [9] 1.08 | [10] 0.965
active: [5] 0.567 | [6] 0.136 | [7] 0.599

CC(Oc1ccc(Oc2ncc(C(F)(F)F)cc2Cl)cc1)C(=O)O (stereo not given)
inactive: [1] 0.952 | [2] 0.974 | [3] 0.959 | [4] 0.969 | [5] 1.08 | [6] 1.03 | [7] 1.08 | [8] 0.793 | [9] 1.02 | [10] 0.947

CCCN(CCC)C(=O)SCc1ccccc1
inactive: [1] 1.03 | [2] 1.02 | [3] 1 | [4] 1.04 | [5] 1.05 | [6] 0.932 | [7] 1.02 | [8] 0.888 | [9] 0.997 | [10] 0.996

O=[N+]([O-])c1cc(C(F)(F)F)c(Cl)c([N+](=O)[O-])c1Nc1ncc(C(F)(F)F)cc1Cl
inactive: [1] 1.04
active: [2] 0.00203 | [3] 0.00448 | [4] 0.0123 | [5] 0.035 | [6] 0.0116 | [7] 0.0138 | [8] 0.534 | [9] 0.614 | [10] 0.498

COP(=O)(OC)OC=C(Cl)Cl
inactive: [1] 0.937 | [2] 0.977 | [3] 0.972 | [4] 0.977 | [5] 0.856 | [6] 0.86 | [7] 0.916 | [8] 1.04 | [9] 0.961 | [10] 0.961

CC1(C)C(C=C(Cl)Cl)C1C(=O)OCc1cccc(Oc2ccccc2)c1 (stereo not given)
inactive: [1] 1.03 | [2] 0.961 | [3] 0.99 | [4] 1.04 | [5] 1.12 | [6] 0.851 | [7] 0.987 | [8] 0.824 | [9] 0.922 | [10] 0.94

CC1(C)[C@H](C(=O)O[C@H](C#N)c2cccc(Oc3ccccc3)c2)[C@@H]1C=C(Br)Br
inactive: [1] 1.05 | [2] 1.04 | [3] 1.09 | [4] 1.09 | [5] 1.16 | [6] 0.949 | [7] 0.946 | [8] 0.964 | [9] 1.01 | [10] 1.06

CN/C(=N\[N+](=O)[O-])NCc1cnc(Cl)s1
inactive: [1] 1 | [2] 0.976 | [3] 0.985 | [4] 0.98 | [5] 0.983 | [6] 0.841 | [7] 0.873 | [8] 0.931 | [9] 0.981 | [10] 0.914

CC1(C)C(C=C(Cl)Cl)C1C(=O)OC(C#N)c1cccc(Oc2ccccc2)c1 (stereo not given)
inactive: [1] 0.976 | [2] 1.04 | [3] 1.08 | [4] 1.07 | [5] 1.28 | [6] 0.971 | [7] 1.03 | [8] 1.21 | [9] 1.1 | [10] 1.12

Cc1cc(C)nc(Nc2ccccc2)n1
inactive: [1] 0.974 | [2] 0.977 | [3] 1.07 | [4] 0.874 | [5] 0.948 | [6] 0.929 | [7] 1.03 | [8] 1.07 | [9] 0.984 | [10] 1.04

CO/N=C(/C(=O)OC)c1ccccc1CO/N=C(\C)c1cccc(C(F)(F)F)c1
inactive: [1] 0.966 | [2] 0.929 | [3] 0.961 | [4] 1.07 | [5] 0.928 | [6] 0.876 | [7] 0.97 | [8] 0.708 | [9] 0.822 | [10] 0.809

O=C(NC(=O)c1c(F)cccc1F)Nc1ccc(Cl)cc1
inactive: [1] 1.01 | [2] 1.01 | [3] 0.986 | [4] 1.04 | [5] 0.955 | [6] 0.985 | [7] 1.09 | [8] 0.795 | [9] 0.924 | [10] 0.996

CCCCN(CCCC)SN(C)C(=O)Oc1cccc2c1OC(C)(C)C2
inactive: [1] 1.06 | [2] 1.03 | [3] 1.05 | [4] 1.07 | [5] 1.23 | [6] 0.838 | [7] 0.966 | [8] 0.824 | [9] 0.917 | [10] 0.92

CNC(=O)c1cc(Cl)cc(C)c1NC(=O)c1cc(Br)nn1-c1ncccc1Cl
inactive: [1] 1.01 | [2] 1.05 | [3] 1.03 | [4] 0.963 | [5] 1.08 | [6] 0.758 | [7] 1.02 | [8] 1.14 | [9] 1.09 | [10] 1.07

CSc1nc(NC(C)C)nc(NC(C)C)n1
inactive: [1] 0.966 | [2] 0.971 | [3] 0.983 | [4] 1.03 | [5] 1.03 | [6] 0.956 | [7] 1.07 | [8] 0.857 | [9] 0.933 | [10] 0.922

OC(Cn1cncn1)(c1ccc(F)cc1)c1ccccc1F (stereo not given)
inactive: [1] 0.996 | [2] 1.04 | [3] 1.01 | [4] 1.02 | [5] 0.835 | [6] 1.11 | [7] 1.04 | [8] 1.09 | [9] 1.08 | [10] 1.07

Nc1c([N+](=O)[O-])ccc(Oc2ccccc2)c1Cl
inactive: [1] 0.959 | [2] 0.953 | [3] 0.961 | [4] 0.972 | [5] 0.894 | [6] 0.826 | [7] 0.957 | [8] 0.833 | [9] 0.851 | [10] 0.856

CC1(C(=O)Nc2ccc(O)c(Cl)c2Cl)CCCCC1
inactive: [1] 0.972 | [2] 0.983 | [3] 0.993 | [4] 0.983 | [5] 0.846 | [6] 1.02 | [7] 0.984 | [8] 0.827 | [9] 0.977 | [10] 0.984

CC[C@H](C)C1O[C@]2(C=C[C@@H]1C)C[C@@H]1C[C@@H](C/C=C(\C)[C@@H](O[C@H]3C[C@H](OC)[C@@H](O[C@H]4C[C@H](OC)[C@H](NC)[C@H](C)O4)[C@H](C)O3)[C@@H](C)/C=C/C=C3\CO[C@@H]4[C@H](O)C(C)=C[C@@H](C(=O)O1)[C@]34O)O2 (stereo not given in full)
inactive: [1] 1.08 | [2] 0.923 | [3] 0.979 | [4] 1.11 | [8] 0.9 | [9] 0.787
active: [5] 0.108 | [6] 0.00328 | [7] 0.324 | [10] 0.509

CCOC(=O)OC1=C(c2cc(C)ccc2C)C(=O)N[C@]12CC[C@@H](OC)CC2
inactive: [1] 0.965 | [2] 0.981 | [3] 1.01 | [4] 1.03 | [5] 1.17 | [6] 1.03 | [7] 0.986 | [8] 0.945 | [9] 1.14 | [10] 1.02

CCc1cccc(C)c1N(C(=O)CCl)[C@@H](C)COC
inactive: [1] 1.01 | [2] 0.962 | [3] 0.992 | [4] 1 | [5] 1.08 | [6] 0.89 | [7] 1.02 | [8] 0.929 | [9] 1.01 | [10] 0.968

COP(=S)(OC)SCN1C(=O)c2ccccc2C1=O
inactive: [1] 1.02 | [2] 1.03 | [3] 1.01 | [4] 0.987 | [5] 0.962 | [6] 0.748 | [7] 1.09 | [8] 1 | [9] 1.02 | [10] 1.03

CCOc1cc(Oc2ccc(C(F)(F)F)cc2Cl)ccc1[N+](=O)[O-]
inactive: [1] 0.962 | [2] 0.975 | [3] 0.966 | [4] 1.01 | [5] 1.02 | [6] 0.848 | [7] 1.01 | [8] 0.824 | [9] 0.905 | [10] 0.907

CC[C@H](C)[C@H]1O[C@]2(C=C[C@@H]1C)C[C@@H]1C[C@@H](C/C=C(\C)[C@@H](O[C@H]3C[C@H](OC)[C@@H](O[C@H]4C[C@H](OC)[C@@H](O)[C@H](C)O4)[C@H](C)O3)[C@@H](C)/C=C/C=C3\CO[C@@H]4[C@H](O)C(C)=C[C@@H](C(=O)O1)[C@]34O)O2.CO[C@H]1C[C@H](O[C@H]2[C@H](C)O[C@@H](O[C@@H]3/C(C)=C/C[C@@H]4C[C@@H](C[C@]5(C=C[C@H](C)[C@@H](C(C)C)O5)O4)OC(=O)[C@@H]4C=C(C)[C@@H](O)[C@H]5OC/C(=C\C=C\[C@@H]3C)[C@]54O)C[C@@H]2OC)O[C@@H](C)[C@@H]1O
inactive: [1] 0.949 | [2] 0.927 | [3] 1.06 | [4] 1.11 | [8] 0.898 | [9] 0.808
active: [5] 0.181 | [6] 0.00817 | [7] 0.16 | [10] 0.662
